Source: PubChem
Sampled rows, rich in hits. Any-hit rate of the full collection: about 7.8%.
HCV inhibitor – blocks hepatitis C virus | Huh7.5.1 HCVcc-Cre infection, luciferase reporter, 44 h | Potency, µM (doses to about 41.8 µM), for the others: at the top dose activity change, negative = inhibition, usual class: inhibitors | 3.4% of 340,000 active | AID 651820; active means well fitted inhibition curve with a large enough effect; inconclusive means small, poorly fitted or top-dose-only effect, or another doubt; inactive means no such curve, though single readings can be large or run the other way; further: potency means the concentration at half of the fitted maximal effect
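A cell-based infection assay in which seeded cells (1,000 per well) receive test compound after 4 h, are inoculated with HCVcc-Cre at approximately 0.5 moi, and are incubated 44 h before luminescence detection.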
MARV entry inh – inhibitors of Marburg virus binding or cell entry | Potency, µM (titrated, usually from 37.8 µM), for inactives: at the highest dose activity change, negative = inhibition, hits mostly inhibitors | Marburg virus pseudotyped entry inhibition, cell reporter | 1.8% of 300,000 active; calls by dose curve; tested in HEK293 cells; further: potency means the concentration at half of the fitted maximal effect
LASV entry inh – inhibitors of Lassa virus binding or cell entry. Lassa virus pseudotype entry inhibition, cell reporter. Potency, µM (doses to about 37.9 µM), for inactives: at the highest dose activity change, negative = inhibition, usual class: inhibitors. 1.2% of 300,000 active; calls by dose curve; tested in HEK293 cells; further: potency means the concentration at half of the fitted maximal effect; nearly all actives have a fitted effect of over 50% in size
Vaccinia Venus – inhibitors of vaccinia virus (Venus reporter). Vaccinia virus Venus reporter expression, fluorescence. Potency, µM (series often up to 36.5 µM), for inactives: at the top dose activity change, negative = inhibition, usual class: inhibitors. 0.46% of 330,000 active; calls by dose curve; tested in A549 cells; further: potency means the concentration at half of the fitted maximal effect; nearly all actives have a fitted effect of over 30% in size
HCMV inh – blocks human cytomegalovirus replication; HFF cells, HCMV-luciferase reporter, 72 h; active compounds read low; activity change, negative = inhibition, % at 57.5 µM; 4.5% of 410,000 active; AID 1259415; in the data active means activity change below about -60%; inconclusive means no clear call, values can overlap the other calls; inactive means above about -39%
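Cell-based, HFFs, 1000 cells/well, 16 h 37C; cpds in DMSO + HCMV-luc, MOI 1 PFU/cell; 72 h 37C; OneGlo luminescence after 5 min RT; norm. to buffer vs Salinomycin 10uM.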
VACV mCherry inh – vaccinia inhibition (mCherry reporter). Vaccinia virus mCherry reporter infection, fluorescence. Potency, µM (series often up to 36.5 µM), for the others: top-dose activity change, negative = inhibition, usual class: inhibitors. 0.63% of 310,000 active. AID 720579; calls by dose curve; tested in A549 cells; further: potency means the concentration at half of the fitted maximal effect; nearly all actives have a fitted effect of over 35% in size
* = called active by the depositor; i = inactive; ? = inconclusive; nt = no result given; ! = repeats disagree; [ ] = remark or other dose. On the % scale 0 is the no-effect control and ±100 the full control effect.

SMILES	HCV inhibitor	MARV entry inh	LASV entry inh	Vaccinia Venus	HCMV inh	VACV mCherry inh
Nc1nc(N)c(N=Nc2ccc(S(N)(=O)=O)cc2)c(=O)[nH]1	-25%	nt	nt	-6%	2	i
N#Cc1c(N2CCCC(O)C2)nc(N)c2c(N)nc3c(c12)CC(=O)N3C12CC3CC(CC(C3)C1)C2 (stereo unspecified)	4µM*	?	8.2µM*	nt	70	nt
COc1ccc([C@H](CC(=O)O)NC(=O)OC(C)(C)C)cc1	nt	6%	nt	nt	nt	nt
CC(C)NC(=O)COC(=O)c1ccccc1OCC(=O)Nc1ccc(Br)cc1	nt	nt	nt	-7%	nt	-12%
CC(C)[C@@]1(NC(=O)[C@H]2CC3c4cccc5[nH]cc(c45)C[C@H]3N(C)C2)O[C@@]2(O)C3CCCN3C(=O)[C@@H](Cc3ccccc3)N2C1=O (stereo partly specified)	nt	nt	nt	-26%	nt	-31%
Cc1ccc(CSc2nnc(-c3ccc(NS(=O)(=O)c4ccccc4)cc3)o2)cc1	40%	-26%	-16%	-12%	-12	-21%
O=C(Nc1ccccc1)N(Cc1cccs1)c1ccc(Cl)cc1	nt	?	18%[46.1 µM]	2%	-25	-1%
O=C(Nc1ccc(NC(=O)c2ccc([N+](=O)[O-])o2)cc1Cl)c1ccco1	?	-12%[46.1 µM]	0%	-18%	-73*	-22%
OCCNCc1cc(Br)ccc1OCc1ccc(Cl)cc1Cl	11µM*	11µM*	11µM*	?	-17	nt
Cc1ccc(-c2csc(NC(=O)C[n+]3cc(-c4ccccc4)n4c3CCC4)n2)cc1	2µM*	?	?	?	4	-17%
N/C(=N\OC(=O)c1ccc(Cl)cc1Cl)c1ccccn1	7%	3.7µM*	5.2µM*	nt	-61*	nt
CC(=O)c1cc(-c2ccccc2)n(CCC(=O)NCCc2ccccc2)c1C	nt	nt	?	-4%	?	-9%
COc1cccc(CNC(=O)c2cccc(-n3c(C)nc4cccnc43)c2)c1OC	nt	nt	10%[46.1 µM]	-9%	0	-18%
Cc1nn2c(NCCOCCO)c3c(nc2c1-c1ccccc1)CCCC3	11µM*	?	4%	nt	nt	nt
COc1ccc2nc(NC(=S)N(C)C)sc2c1	?	10µM*	?	-26%	?	?
CN(C)S(=O)(=O)N(CC(=O)Nc1ccc(C(F)(F)F)cc1)c1ccccc1	nt	?	-13%[46.1 µM]	-4%	-10	-7%
COc1ccccc1CN(C)C(=O)c1cc(C)nc2ccccc12	1%	11µM*	-1%[46.1 µM]	-6%	-15	-11%
COc1ccc(Cc2nc3ccc(C(=O)N(C)Cc4nccs4)cc3o2)cc1OC	?	nt	nt	nt	-65*	nt
CC(C)(C)c1ccc(C(=O)NCCC(=O)NCc2ccc(F)cc2)cc1	nt	nt	nt	-13%	-82*	i
COc1ccccc1CNC(=O)c1cc2cc3ccc(Cl)cc3nc2o1	nt	22%[46.1 µM]	?	1%	-3	-3%
CC(C)c1ccc2c(c1)C(N1CCNCC1)Cc1ccc(F)cc1S2 (stereo unspecified)	?	?	?	?	-98*	11µM*
O=C(c1ccc2c(c1)OCO2)C1CCCN(Cc2ccc(OC(F)F)cc2)C1 (stereo unspecified)	13µM*	nt	nt	nt	-11	nt
COc1ccc(Cl)cc1N1C(=O)CN(Cc2cc(OC)c(OC)c(OC)c2)C1=S	16µM*	nt	nt	nt	-6	nt
Cc1ccccc1NC(=O)c1sc2nc3c(cc2c1N)CCCC3	nt	?	12%[46.1 µM]	-26%	41	0%
COc1ccc(NC(=O)[C@H]2O[C@@H]3OC(C)(C)O[C@@H]3[C@H]3OC(C)(C)O[C@H]32)c(OC)c1	nt	?	0%[46.1 µM]	10%	-6	-1%
CN(CCc1ccccc1)C(=O)c1ccc(NC(=O)Cc2ccc(NC(=O)C3CCN(C(=O)C4CCC4)CC3)cc2)cc1	-7%	nt	nt	-8%	-35	i
CC(C)NC(=O)c1cnc(N2CCN(Cc3cccc(F)c3)C2=O)s1	nt	nt	nt	nt	-19	nt
Cc1ccc(F)cc1CNC(=O)c1sc2ncnc(NCC3CCCO3)c2c1C (stereo unspecified)	nt	nt	nt	-18%	nt	i
